biological target: SHOC2; experiment: pooled miR-30 sensor sort-seq; sequence = guide strand; conditions: shRNA
Further: reference of the scale not given here.

**Q.** With TTACTTAATACTTTTGCTCTGG as the sequence, how does the sensor-assay potency score (higher = more potent) read?
**A.** Its sensor-assay potency score (higher = more potent) is 0.139.

**Q.** For TTTGTTCTCTTCTAGATCCAAC, which sensor-assay potency score (higher = more potent) is on record?
**A.** Its sensor-assay potency score (higher = more potent) is -0.823.

**Q.** How did the sensor-assay potency score (higher = more potent) turn out when TATATCTAACTATACTACCTCT was run?
**A.** Its sensor-assay potency score (higher = more potent) is -0.42.

**Q.** For TCCAACTCTCTTAACTTCCTAA, which sensor-assay potency score (higher = more potent) is on record?
**A.** Its sensor-assay potency score (higher = more potent) is -0.798.

**Q.** Which sensor-assay potency score (higher = more potent) does the source give for TATCTAACTATACTACCTCTGT here?
**A.** The sensor-assay potency score (higher = more potent) was -0.264.

**Q.** Which sensor-assay potency score (higher = more potent) does the source give for TTGATCGTATTGTCAACTGAAA here?
**A.** Its sensor-assay potency score (higher = more potent) is -1.19.

**Q.** Which sensor-assay potency score (higher = more potent) does the source give for TATGTGTATAGATCTCTTGGAT here?
**A.** The sensor-assay potency score (higher = more potent) was -0.313.

**Q.** With TTTGATCGTATTGTCAACTGAA as the sequence, how does the sensor-assay potency score (higher = more potent) read?
**A.** The sensor-assay potency score (higher = more potent) was 0.487.

**Q.** TGAATTTTCACTTAGAGCCAGT was tested. Which sensor-assay potency score (higher = more potent) did it give?
**A.** Its sensor-assay potency score (higher = more potent) is -0.612.

**Q.** With TTCTCTTCTAGATCCAACTCTC as the sequence, how does the sensor-assay potency score (higher = more potent) read?
**A.** Its sensor-assay potency score (higher = more potent) is -0.213.

**Q.** How did the sensor-assay potency score (higher = more potent) turn out when TTGTGAGCTACATCCAGCGTAA was run?
**A.** Its sensor-assay potency score (higher = more potent) is 0.0478.

**Q.** Which sensor-assay potency score (higher = more potent) does the source give for TTGATTGTGAGCTACATCCAGC here?
**A.** The sensor-assay potency score (higher = more potent) was -0.412.

biological target: SHOX2; experiment: as above; conditions: shRNA

**Q.** With TTTCTACATTTAGCTCTTCGAT as the sequence, how does the sensor-assay potency score (higher = more potent) read?
**A.** Its sensor-assay potency score (higher = more potent) is -1.28.

**Q.** For TTTGCGATCTTTCAGCTCCGGG, which sensor-assay potency score (higher = more potent) is on record?
**A.** The sensor-assay potency score (higher = more potent) was -1.2.

**Q.** TCCAGGGTGAAATTGGTCCGAC was tested. Which sensor-assay potency score (higher = more potent) did it give?
**A.** The sensor-assay potency score (higher = more potent) was -1.19.

**Q.** TTGCGATCTTTCAGCTCCGGGG was tested. Which sensor-assay potency score (higher = more potent) did it give?
**A.** Its sensor-assay potency score (higher = more potent) is -1.14.

**Q.** For TTCTACATTTAGCTCTTCGATT, which sensor-assay potency score (higher = more potent) is on record?
**A.** Its sensor-assay potency score (higher = more potent) is -0.898.

**Q.** For TTTGAAACCAAACCTGCACTCG, which sensor-assay potency score (higher = more potent) is on record?
**A.** The sensor-assay potency score (higher = more potent) was -0.285.

**Q.** With TATGAGAACACCTTTATGGAGT as the sequence, how does the sensor-assay potency score (higher = more potent) read?
**A.** The sensor-assay potency score (higher = more potent) was -0.114.

**Q.** With TTTATGGAGTTGATTTTCTTGT as the sequence, how does the sensor-assay potency score (higher = more potent) read?
**A.** The sensor-assay potency score (higher = more potent) was -0.402.

**Q.** With TTCTATGCAAGAGTCCATCGTT as the sequence, how does the sensor-assay potency score (higher = more potent) read?
**A.** Its sensor-assay potency score (higher = more potent) is 0.114.

**Q.** Which sensor-assay potency score (higher = more potent) does the source give for TACATTTAGCTCTTCGATTTTG here?
**A.** The sensor-assay potency score (higher = more potent) was -1.22.

**Q.** Which sensor-assay potency score (higher = more potent) does the source give for TTTTCTTGTTTTCTACATTTAG here?
**A.** Its sensor-assay potency score (higher = more potent) is -1.51.

**Q.** For TTCTTGCTGGTGGTCTTGGCGG, which sensor-assay potency score (higher = more potent) is on record?
**A.** The sensor-assay potency score (higher = more potent) was -1.37.

Source: the OligoGym collection
